Assay results reported in PubChem BioAssay (NCI).
Compounds without any hit were thinned out: in the full panel of roughly 83,000, 20% have a hit.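 Interpretation: 100, growth as untreated; towards 0, rising growth inhibition; 0, no net growth; 0 to -100, cell death. Compounds scoring below 10 were considered active.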 A number with no mark means an inactive call. Active and inactive are the calls of the source.

These compounds were tested on LOX IMVI melanoma (assay: NCI-60 one-dose screen, 48 h (100 = growth as untreated, 0 = no growth, -100 = all killed)). Conditions: 10 µM.
Procedure: Growth inhibition of the LOX IMVI human tumor cell line is measured as a screen for anti-cancer activity. Cells are grown in 96 well plates and exposed to the test compound for 48 hours. Compounds are tested at a single concentration, which is 10^-5 M for most compounds. The reported endpoint is percent growth (GI% or GIPRCNT), where numbers from 0 - 100% represent growth inhibition, and numbers from -100% - 0 represent cell death. For example, a value of 40 represents 60% growth inhibition. A value of 0 means no net growth occurred over the course of the experiment. A value of -40 indicates 40% of cells at the beginning of the experiment died by the end of the experiment. A value of -100 means all cells are dead at the end of the experiment.
NCI-60 Human Tumor Cell Lines Screen was performed using the standard one-dose NCI protocol, which is described in more detail at https://dtp.cancer.gov/discovery_development/nci-60/default.htm.
Compounds with GIPRCNT values below 10 were considered active. Activity score was based on GIPRCNT using the following formula: […]
Score is 0 for GIPRCNT values of 100 or above, 50 for GIPRCNT values of 0, and 100 for GIPRCNT values of -100.

SMILES	growth
Cc1ccc(CNC(=O)Cc2ccc3c(c2)CN(C2CCC(=O)NC2=O)C3=O)cc1 (stereo not given)	71.4%
COC1CC(Cn2cc(COc3ccc4ccc(=O)oc4c3)nn2)C(OCc2ccccc2)C(OCc2ccccc2)C1OCc1ccccc1 (stereo not given)	99.4%
CC(=C(c1ccc(OCCN2CCCCC2)cc1)c1ccc(OCCN2CCCCC2)cc1)c1ccccc1	-96.6% (active)
CCCCSc1nc(Nc2ccc(/C(C)=N/NC(N)=S)cc2)c(C#N)c(-c2ccccc2)n1	5.73% (active)
COc1cc(Cn2c(C(F)(F)F)cc3c(Cl)ncnc32)ccn1	-100% (active)
COc1ccc(-c2ccc(/C=N/NC(=O)c3[nH]c4ccc(Br)cc4c3-c3ccccc3)s2)cc1	75.5%
O=C(c1ccc(O)cc1)C1[C@H](c2ccc(Br)cc2)[C@@H](c2ccccc2)NC12C(=O)Nc1ccccc12 (stereo not given in full)	-96.9% (active)
COc1ccc(/C(CSc2nnc(-c3c[nH]c4ccccc34)n2-c2ccccc2)=N/O)cc1	-78.2% (active)
O=C(CSc1nnc(-c2ccc3nc(-c4ccc(Cl)cc4)[nH]c3c2)o1)Nc1ccc(Br)cc1	-100% (active)
CC(=O)Nc1ccc(-c2cn(-c3cccc(C(=O)Nc4ccc(F)c(C(F)(F)F)c4)c3)nn2)cn1	8.57% (active)
O=C(CSc1nnc(-c2ccc3nc(-c4ccccc4)[nH]c3c2)o1)Nc1ccc(Cl)cc1	-2.86% (active)
Cc1cccc(-c2nc(Nc3ccccc3C(=O)O)c3ccccc3n2)c1	36.4%
Cc1cc(C)nc(SCC(=O)Nc2ccc(S(N)(=O)=O)cc2)n1	96.7%
COC1=C[C@]23CCC(=O)N2CCc2cc4c(cc2[C@@H]3[C@@H]1OC(=O)CCCC(C)C)OCO4	7.89% (active)
Cc1ccc(NC(=O)c2ccc(-n3c(=O)[nH]c4ccccc4c3=O)cc2)cc1	85.1%
COc1ccc(-c2ccc(/C=N/NC(=O)c3[nH]c4ccc(Br)cc4c3-c3ccccc3)o2)cc1	26.7%
N#C/C(=C\c1ccc(N(c2ccccc2)c2ccccc2)cc1)C(N)=O	79%
COc1ccc(OC)c(-c2cc(-c3c[nH]c4ccccc34)nc(N)c2C#N)c1	-65.8% (active)
O=C(CS(=O)(=O)c1oc(-c2ccc(Cl)cc2)nc1S(=O)(=O)c1ccc(Cl)cc1)N1CCOCC1	-90.8% (active)
CN1CCN(c2ccc(Nc3nc(N4CCN(S(=O)(=O)c5ccc(F)cc5)CC4)c4sccc4n3)cc2)CC1	-91.7% (active)

SMILES	growth
CC(=O)c1ccc(NC(=O)NCn2c(=O)[nH]c3ccccc3c2=O)cc1	92.8%
COc1ccc(NC(=O)CSc2nnc(-c3ccc4nc(-c5ccc(Cl)cc5)[nH]c4c3)o2)cc1	16.6%
O=C1Nc2cc(-c3ccc(NC(=O)c4cccc([N+](=O)[O-])c4)cc3)ccc2/C1=C/c1ccc[nH]1	86.9%
COc1ccc(-c2cc(C(=O)N=Nc3c(O)[nH]c4ccc(F)cc34)c3ccccc3n2)cc1	24.1%
Cc1cc(=O)oc2cc(OCCCCOc3ccc(/C=C/C(=O)Nc4ccc(F)c(Cl)c4)cc3)ccc12	97.6%
Cc1ccc2nc(-c3ccc(-c4nnc(SCC(=O)Nc5ccc(Cl)cc5)o4)cc3)[nH]c2c1	-45.6% (active)
CC1(C)CC[C@]2(C(=O)O)CC[C@]3(C)C(=CC[C@@H]4[C@@]5(C)C/C(=C/c6ccncc6)[C@H](O)C(C)(C)[C@@H]5CC[C@]43C)[C@@H]2C1	28.7%
Cc1ccc2nc(COc3ccc(C(=O)NNC(=S)NCCc4ccccc4)cc3)[nH]c2c1	79.9%
CN1CCCN(Cc2ccc(C(=O)Nc3cccc(Nc4ccc5c(O)cccc5n4)c3)cc2C(F)(F)F)CC1	-95.5% (active)
O=c1cc(-c2ccccc2)oc2cc(OCCCNCc3ccccc3)cc(O)c12	-97.8% (active)
CN1C(=O)/C(=C/c2ccc3ncsc3c2)NC1=NC12CC3CC(CC(O)(C3)C1)C2	-52.8% (active)
CN1CCN(c2ccc(Nc3nc(NCCCNC(=O)c4ccc(Cl)cc4)c4sccc4n3)cc2)CC1	59.7%
COc1cc2c(cc1OC)CN(CCCCOc1cc(O)c3c(=O)cc(-c4ccccc4)oc3c1)CC2	-66.1% (active)
CCCCCc1ccc(S(=O)(=O)Nc2cc(-c3csc(N(C)C(C)=O)n3)ccc2N2CCN(C)CC2)cc1	-71.1% (active)
CCCn1c(=O)c2[nH]c(-c3ccc(OCc4nc5ccc(C(F)(F)F)cc5[nH]4)cc3)nc2n(CCC)c1=O	35.5%
Cc1noc2c(Cc3ccccc3)nn(CC(=O)N/N=C/c3ccc(Cl)cc3)c(=O)c12	48.7%
O=C(O)CCCCCCCCCCN1C(=O)/C(=C/c2cnc(-c3ccccc3)s2)SC1=S	32.1%
CCN1CCN(c2ccc(NC(=O)Nc3ccc4c(c3F)CCN4c3ccnc(C(=O)NC)c3)cc2C(F)(F)F)CC1	-99.9% (active)
COc1ccc(N(C)c2cc(C#N)nc3ccccc23)cc1N	15%
O=C1CCC(N2Cc3cc(CC(=O)Nc4ccc(N5CCCCC5)cc4)ccc3C2=O)C(=O)N1 (stereo not given)	105%
